Measured values published in PubChem BioAssay AID1159524 (National Center for Advancing Translational Sciences (NCATS), 2015).
In all, about 410,000 compounds went through this assay and about 5,100 (1.2%) were called active. Another 8% or so got no clear call; they are omitted. The call rests on the fitted dose curve; tested in HEK293T cells. What follows is part of a selection rich in actives, with near analogues and random picks from the rest. A call without a number means that no potency is given here.
Potency means the concentration at half of the fitted maximal effect.

Assay: High Throughput Screening for Foot and Mouth Disease Virus Antivirals; further: read-out not given here; nearly all actives have a fitted effect of over 45% in size
Conditions: FMDV antiviral cell-based qHTS; series mostly up to 57.9 µM
With `O=C(CNC(=O)c1ccc(Br)o1)NCC1CCCO1` (configuration not stated) the Potency was “inactive”.
With `COc1cccc(N2CCN(C(=O)Nc3ccc4c(c3)NC(=O)CO4)CC2)c1` the Potency was “inactive”.
In the case of `CCOc1c(Br)cc(/C=C2\C(=O)N(CCC#N)N=C2C)cc1OC`, the Potency was 28.2 µM (active).
For `CC(=O)OC1C2(CC3N4C(=O)C5(CO)SSC4(CC31O)C(=O)N5C)OC(C)C(C)(C)C2=O` (configuration not stated), the Potency was 2 µM (active).
For `Oc1ccc(-c2c(-c3ccccc3)nn3c(C(F)(F)F)cc(C(F)(F)F)nc23)cc1`, the Potency was “inactive”.
For `COc1ccc(CNC(=O)COC(=O)c2c(C)nn(-c3ccccc3)c2C)cc1OC`, the Potency was 39.8 µM (active).
In the case of `CN1C(=O)c2ccc(NC(=O)c3c(F)c(F)c(F)c(F)c3F)cc2C1=O`, the Potency was “inactive”.
In the case of `CCOc1ccc(C(=O)c2cn(Cc3ccc(F)cc3)c3ccc(F)cc3c2=O)cc1`, the Potency was “inactive”.
For `CCn1cc(CN2CCC(C(=O)Nc3cccc(-c4cccc(Cl)c4)c3)CC2)cn1`, the Potency was “inactive”.
With `O=C(CCS(=O)(=O)c1ccccc1)N(Cc1cccnc1)c1nc2c(F)cccc2s1` the Potency was “inactive”.
In the case of `O=C(C1CCC(Cn2c(=O)c3sccc3n(Cc3ccccc3F)c2=O)CC1)N1CCCCC1` (configuration not stated), the Potency was “inactive”.
In the case of `CCN(C(=O)c1sc2cc(OC)ccc2c1Cl)c1ccccc1`, the Potency was “inactive”.
For `CC1CCN(S(=O)(=O)c2ccc3c(c2)n(C)c(=O)n3C)CC1`, the Potency was “inactive”.
In the case of `Fc1ccc(OCc2nn3c(Cn4nnc5ccccc54)nnc3s2)cc1`, the Potency was “inactive”.
With `Cc1ccc(C(=O)Nc2nc(-c3ccccc3)ns2)cc1` the Potency was “inactive”.
With `Nc1nc2c(ncn2[C@@H]2O[C@H](COP(=O)(O)OP(=O)(O)OP(=O)(O)O)[C@@H](O)C2O)c(=O)[nH]1` (some centres not stated) the Potency was “inactive”.
In the case of `Cc1cccc(N2CCN(C(=O)c3ccc4c(c3)CCN4S(=O)(=O)c3ccccc3)CC2)c1C`, the Potency was “inactive”.
In the case of `CC(=O)c1c(C)[nH]c(C(=O)OCC(=O)Nc2sc3c(c2C#N)CCCC3)c1C`, the Potency was 17.8 µM (active).
For `Cc1cccn2c(=O)c(C(=O)NC(C)c3ccccc3)cnc12` (configuration not stated), the Potency was “inactive”.
In the case of `Cc1ccc(OCCSc2nc(C)c(Cc3ccccc3)c(=O)[nH]2)cc1`, the Potency was “inactive”.
With `COc1ccc(Nc2ncnc3ccc(Br)cc23)c(OC)c1` the Potency was 3.98 µM (active).
In the case of `Cc1ccsc1C(=O)OCC(=O)c1cc(C)n(CC2CCCO2)c1C` (configuration not stated), the Potency was 100 µM (active).
For `Cc1nc2cnc(N3CCN(C)CC3)nc2n(C[C@H]2CCCO2)c1=O`, the Potency was “inactive”.
In the case of `COc1cccc(C(=O)Nc2ccc(-c3cc(C(F)(F)F)nn3-c3ccccc3)cc2)c1`, the Potency was 12.6 µM (active).
In the case of `Cc1ccnc(NS(=O)(=O)c2ccc(NC(=O)c3ccc(S(=O)(=O)N(C)C)cc3)cc2)n1`, the Potency was “inactive”.
In the case of `COc1ccc(CC(=O)Nc2nc(-c3ccc(F)c(F)c3)cs2)cc1OC`, the Potency was 17.8 µM (active).
With `CC(=O)c1c(O)c(C)c(O)c(Cc2c(O)c3c(c(C(=O)/C=C/c4ccccc4)c2O)OC(C)(C)C=C3)c1O` the Potency was “inactive”.
In the case of `O=C(NCc1ccccc1)C(=O)NCC(c1ccco1)S(=O)(=O)c1ccc(Cl)cc1` (configuration not stated), the Potency was 31.6 µM (active).
With `COCCn1c(=O)c(-c2cccc(F)c2)nc2cncnc21` the Potency was “inactive”.
With `COc1ccc(CCNC(=O)c2ccc(CS(=O)(=O)c3ccc(Br)cc3)o2)cc1OC` the Potency was 31.6 µM (active).
For `CSc1ccc(C2C(C(=O)Nc3ccccc3)=C(C)Nc3nc4ccccc4n32)cc1` (configuration not stated), the Potency was “inactive”.
In the case of `Cn1cnc([N+](=O)[O-])c1Nc1ccccc1O`, the Potency was “inactive”.
With `O=C(Nc1c(-c2ccc(F)cc2)nc2ccccn12)c1cccc(F)c1` the Potency was “inactive”.
With `CCOc1ccccc1N(C)C(=O)c1cc2c(s1)-c1ccccc1OC2` the Potency was “inactive”.
For `O=C(c1ccccc1)c1ccc2nc(N3CCCCC3)c3nncn3c2c1`, the Potency was 10 µM (active).
For `COCCNc1ccnc(-c2cccc(NS(C)(=O)=O)c2)n1`, the Potency was “inactive”.
In the case of `CC(C)OC(=O)c1ccc(COc2ccc3ccc(=O)oc3c2)o1`, the Potency was “inactive”.
For `O=c1c(-c2ccc(F)cc2)nc2cnc(N3CCNCC3)nc2n1Cc1cccs1`, the Potency was “inactive”.
In the case of `COc1ccc(N(Cc2ccc(N(C)C)cc2)C(=O)c2ccc(S(C)(=O)=O)cc2)cc1`, the Potency was “inactive”.
For `Cn1c(SCc2ccc(F)cc2)nnc1-c1ccncc1`, the Potency was “inactive”.
In the case of `O=C(c1ccc(F)cc1)C1CCN(CCCCc2ccccc2)CC1`, the Potency was “inactive”.
In the case of `COc1ccc(N2CCN(C3=NS(=O)(=O)C(c4cccc(Br)c4)=C3C)CC2)cc1`, the Potency was “inactive”.
In the case of `Cc1cccc(C(CC(=O)NCC2(c3ccccc3)CCCC2)c2ccccc2)c1O` (configuration not stated), the Potency was “inactive”.
For `Cc1ccc(Nc2c3c(nc4ccccc24)CCC3)cc1`, the Potency was 17.8 µM (active).
For `O=C(c1cc(C(F)(F)F)cc(C(F)(F)F)c1)N1CCC2(CC1)CN(c1ccncc1)C2`, the Potency was “inactive”.
With `COc1ccc(C2=Nn3c(nnc3-c3ccccc3OC)SC2)cc1OC1CCCC1` the Potency was 14.1 µM (active).
With `O=P(O)(O)C(O)c1ccc2ccccc2c1` (configuration not stated) the Potency was “inactive”.
In the case of `Cc1cccn2c(CNCC(C)Oc3cccnc3)c(C(=O)N3CCOCC3)nc12` (configuration not stated), the Potency was 4.47 µM (active).
With `O=c1c(-c2ccc(F)cc2)nc2cnc(N3CCOCC3)nc2n1-c1ccccc1` the Potency was “inactive”.
In the case of `COC(=O)[C@@H]1C[C@H](NC(=O)c2ccccc2C(F)(F)F)CN1Cc1cccc(O)c1`, the Potency was “inactive”.
With `COc1cc(C(=O)Nc2cc(C(F)(F)F)ccc2N2CCOCC2)ccc1O` the Potency was “inactive”.
For `Cc1cc(C)c2oc(C(=O)Nc3ccc(S(=O)(=O)N4CCCCCC4)cc3)cc(=O)c2c1`, the Potency was “inactive”.
In the case of `O=C(Nc1ccccc1Cl)/C(Cl)=C(\Cl)S(=O)c1ccccc1` (configuration not stated), the Potency was 7.08 µM (active).
In the case of `O=C(CSCc1cnn(-c2ccccc2)c1-n1cccc1)NCc1ccc(Cl)cc1`, the Potency was “inactive”.
With `COc1ccccc1-c1ccnc(-n2ncc(C(=O)NCCc3ccncc3)c2C)n1` the Potency was “inactive”.
For `CC(C)(CNC(=O)c1ccc(Cl)c(S(=O)(=O)N2CCc3ccccc3C2)c1)N1CCOCC1`, the Potency was 12.6 µM (active).
In the case of `Cc1ccc2oc(C(=O)Nc3ccc(S(=O)(=O)N4CCCCCC4)cc3)cc(=O)c2c1`, the Potency was “inactive”.
In the case of `CCCS(=O)(=O)NCc1c(C)ncc2c1CCN(C(=O)c1ccc(F)c(F)c1)C2`, the Potency was “inactive”.
With `Cc1cccc2c3c(ccc12)C1=C(C(=O)C3=O)C(C)CO1` (configuration not stated) the Potency was “inactive”.
With `COCCN(C(=O)CCC(=O)Nc1ccccn1)C(C(=O)NCCC(C)C)c1ccc(OC)cc1` (configuration not stated) the Potency was “inactive”.
With `Cc1sc2ncnc(N3CCC(C(=O)NNC(=O)c4ccc(F)cc4)CC3)c2c1C` the Potency was 20 µM (active).
With `NCCC(=O)c1ccccc1N` the Potency was “inactive”.
In the case of `O=C(NCC1Cc2cc(F)cc(-c3cnccn3)c2O1)C1COc2ccccc2O1` (configuration not stated), the Potency was “inactive”.
With `CCOc1ccc2nc(N3CCCN(CCCn4cccn4)CC3)nc(C)c2c1` the Potency was “inactive”.
With `CCc1c(C)sc(NC(=O)C2c3ccccc3Oc3ccccc32)c1C(=O)OC(C)C` the Potency was “inactive”.
In the case of `Cn1cccc1C(=O)N1CCC2(CC1)CN(c1cccc(-c3ccccc3)c1)C2`, the Potency was “inactive”.
With `O=C(CSc1nnc(-c2ccco2)n1CC1CCCO1)c1ccccc1` (configuration not stated) the Potency was “inactive”.
For `COc1cccc(-c2cc(NCCc3c[nH]c4ccc(OC)cc34)ncn2)c1`, the Potency was “inactive”.
For `COCCn1c(=O)c(-c2cc(F)cc(F)c2)nc2cncnc21`, the Potency was “inactive”.
For `Cc1ccc(-n2ncc3c(=O)n(Cc4cccc(C(F)(F)F)c4)cnc32)cc1C`, the Potency was “inactive”.
For `C/C(=N\NC(=O)c1ccccc1F)c1ccccn1`, the Potency was 12.6 µM (active).
For `COc1cccc2oc(CCc3ccccc3)cc(=O)c12`, the Potency was “inactive”.
With `Cc1cc2ccccc2n1CCNC(=O)c1ccc(F)cc1` the Potency was “inactive”.
For `O=C(c1cccc(F)c1)N1CCC2(CC1)CCN(c1ccccc1)CC2`, the Potency was “inactive”.
With `CCOC(=O)CNc1nc2ccccc2n2c(C)nnc12` the Potency was “inactive”.
In the case of `CCc1nccn1S(=O)(=O)c1cc(Br)ccc1Br`, the Potency was “inactive”.
For `COc1ccc(-c2c(C)c3ccc(O)c(CN4CCCC4)c3oc2=O)cc1OC`, the Potency was “inactive”.
In the case of `CO[C@H]1[C@H](NC(=O)C(C)C)c2ccccc2C12CCN(Cc1cnc(N(C)C)s1)CC2`, the Potency was “inactive”.
In the case of `CCCCNS(=O)(=O)CCNCc1ccccc1OC`, the Potency was “inactive”.
With `CCOc1ccccc1-n1c(SCC(=O)NCc2ccco2)nnc1-c1ccncc1` the Potency was “inactive”.
In the case of `CCC(Oc1ccccc1)C(=O)OCC(=O)Nc1c(C)nn(-c2ccccc2)c1C` (configuration not stated), the Potency was “inactive”.
With `CCOC(=O)C1C(=O)C=C(c2ccc(OC)cc2)CC1c1ccco1` (configuration not stated) the Potency was “inactive”.
For `CCCCCCCC/C=C\CCCCCCCC(=O)OC[C@H](CO)OC(C)=O`, the activity change, negative = inhibition was -19.7% [at 6.7 µM] (inactive).
For `COc1ccccc1CNC(=O)C(=O)NCC(c1cccs1)S(=O)(=O)c1cccs1` (configuration not stated), the Potency was “inactive”.
In the case of `N#CCCn1c(=O)c(-c2cc(F)cc(F)c2)nc2cnc(Oc3ccccc3)nc21`, the Potency was “inactive”.
With `CSc1nnc(NC(=O)c2nc(S(=O)(=O)Cc3ccc(C)cc3)ncc2Cl)s1` the Potency was 12.6 µM (active).
For `Cc1cccc(N2CCN(C(=O)c3cnc(N4CCCC4)nc3C)CC2)c1C`, the Potency was “inactive”.
In the case of `Clc1ccc([C@@H]2C[C@H]3CC[C@@H]2N3)cn1`, the Potency was “inactive”.
In the case of `COCCCN1C(=O)c2ccc(C(=O)Nc3ccc(OC)cc3OC)cc2C1=O`, the Potency was “inactive”.
For `O=C(O)CCn1cc(C=C2C(=O)NC(=S)NC2=O)c(-c2cccc(Br)c2)n1`, the Potency was “inactive”.
With `CCCn1c(=N)n(CC(O)COc2ccccc2OC)c2ccccc21` (configuration not stated) the Potency was “inactive”.
With `COc1ccc(CNC(=O)COc2ccccc2C(=O)c2cnn(-c3ccccc3)c2)cc1OC` the Potency was “inactive”.
For `O=c1c(O)c(Br)ccc2c(Br)c(O)c(O)c(O)c12`, the Potency was “inactive”.
In the case of `CN(Cc1cccc2ncccc12)C(=O)c1cnn(-c2nccc(-c3ccccc3F)n2)c1C1CC1`, the Potency was 3.98 µM (active).
With `CC(=O)Nc1ccccc1-c1nc(CNC(=O)c2ccc(Cl)cc2)c(C)o1` the Potency was “inactive”.
For `Cn1c(=O)c2c(nc(OCc3cccnc3)n2Cc2ccccc2)n(C)c1=O`, the Potency was “inactive”.
With `Nc1nc2nc(Cl)[nH]c2c(=O)[nH]1` the Potency was “inactive”.
In the case of `O=C(CSc1nc(Nc2ccccc2)nc(N2CCOCC2)n1)Nc1cc(Cl)ccc1O`, the Potency was 39.8 µM (active).
For `COc1ccccc1-c1cc(NCc2cccs2)ncn1`, the Potency was “inactive”.
For `Cc1ccc(C(=O)COC(=O)CCCC(=O)NC2CCCCC2)cc1[N+](=O)[O-]`, the Potency was “inactive”.
With `Cc1ccccc1NC(=O)Cn1c(=O)n(CCCCC(=O)NCc2ccccc2Cl)c(=O)c2ccccc21` the Potency was “inactive”.
With `O=C(c1cn(CC2CCCN(Cc3cc4ccccc4s3)C2)nn1)N1CCCC1` (configuration not stated) the Potency was “inactive”.
